Screening results from PubChem.
This is a sample that favours compounds with a hit; in the whole collection about 3.2% have one here.
APOBEC3G inh: inhibitors of human APOBEC3G DNA deaminase; Q9HC16; inhibition, % at 20 µM; hit rate 0.28% among 330,000; recombinant A3G, ssDNA deamination FAM/TAMRA fluorescence;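 active = inhibition of at least 40% at 20 µM, with no more than 30% in the related APOBEC3A deaminase screen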;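 note: plate controls were DMSO wells with A3G for no effect and wells lacking A3G enzyme for full effect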
APOBEC3A inh: inhibitors of human APOBEC3A DNA deaminase; recombinant A3A, FAM/TAMRA ssDNA deamination fluorescence; inhibition, % at 20 µM; hit rate 0.41% among 330,000; P31941;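 active = at least 40% inhibition at 20 µM here, with at most 30% in a related deaminase screen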;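 note: plate controls were A3A with DMSO for no effect and wells lacking A3A enzyme for full effect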
NTR1 agonist: NTR1 (human) agonism; NTR1-U2OS beta-arrestin-GFP spot imaging, agonist mode; activation, % at 20 µM; hit rate 0.17% among 330,000; P30989; AID 493036;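 active = activation at or above 40% of the spot to cytoplasm intensity ratio, with at least 20 cells analyzed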;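 note: 0% = DMSO without peptide and 100% = 100 nM NTR1 peptide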
AHR activator: human AHR activation | AHR-responsive luciferase reporter cells, luminescence | activation, % at 5 µM | hit rate 2.5% among 320,000 | AID 2796; in the data active = activation above about 47%;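 note: 0% = vehicle wells and 100% = reference agonist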
Target sequence (P35869 whole entry, looked up): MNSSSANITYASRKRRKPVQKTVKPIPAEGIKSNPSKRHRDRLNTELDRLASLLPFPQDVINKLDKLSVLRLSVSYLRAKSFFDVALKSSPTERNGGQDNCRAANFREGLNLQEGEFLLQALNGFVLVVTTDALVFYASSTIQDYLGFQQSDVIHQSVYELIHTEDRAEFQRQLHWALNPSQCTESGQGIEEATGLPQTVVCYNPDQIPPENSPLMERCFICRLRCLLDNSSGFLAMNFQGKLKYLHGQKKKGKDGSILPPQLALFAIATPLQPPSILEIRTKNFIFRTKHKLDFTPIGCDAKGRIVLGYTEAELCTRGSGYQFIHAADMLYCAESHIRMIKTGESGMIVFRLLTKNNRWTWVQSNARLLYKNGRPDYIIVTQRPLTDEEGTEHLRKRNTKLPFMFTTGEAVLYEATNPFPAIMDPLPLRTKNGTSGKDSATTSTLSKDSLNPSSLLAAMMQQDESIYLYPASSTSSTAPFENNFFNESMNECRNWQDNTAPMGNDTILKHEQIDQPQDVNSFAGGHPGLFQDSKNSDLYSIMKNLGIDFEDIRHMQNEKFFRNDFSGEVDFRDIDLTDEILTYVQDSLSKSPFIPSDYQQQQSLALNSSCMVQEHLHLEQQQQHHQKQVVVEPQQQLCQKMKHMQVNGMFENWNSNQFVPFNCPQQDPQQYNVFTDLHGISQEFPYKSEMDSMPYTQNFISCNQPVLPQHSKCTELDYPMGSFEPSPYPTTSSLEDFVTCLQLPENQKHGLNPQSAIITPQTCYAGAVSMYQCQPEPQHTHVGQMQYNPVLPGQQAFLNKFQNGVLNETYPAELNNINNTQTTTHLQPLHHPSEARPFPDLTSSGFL
Starred values were filed as active, the others as inactive.

For CCCCCCOC(=O)C[N+](C)(C)CCOC1CC2CCC1(C)C2(C)C (stereo not drawn) the results were APOBEC3G inh -2.5, APOBEC3A inh 3.5, NTR1 agonist 40.2* and AHR activator 0.2.
`O=C(NC(=S)NCCC1=CCCCC1)c1ccccc1Br` gave APOBEC3G inh 2.1, APOBEC3A inh -0.8, NTR1 agonist 12.9 and AHR activator 49.6*.
Screening O=C(Nc1cccc(Cl)c1Cl)c1ccc(-c2ccccc2)cc1 returned APOBEC3G inh -2.5, APOBEC3A inh 0.8, NTR1 agonist 4.3 and AHR activator 65.3*.
For O=C(C[C@@H]1C/C=C\C[C@@H](Cc2ccc(F)cc2)C(=O)OC[C@@H](Cc2ccccc2)NC1=O)N[C@H](CO)Cc1ccccc1 the results were APOBEC3G inh 9.5, APOBEC3A inh 1.8, NTR1 agonist 2.8 and AHR activator 0.3.
c1ccc(CN2CCN(c3nc(NCc4ccco4)c4ccccc4n3)CC2)cc1 was read as APOBEC3G inh 1.6, APOBEC3A inh 1.1, NTR1 agonist 44.2* and AHR activator 0.3.
O=c1oc2cc(OCc3c(F)cccc3Cl)ccc2cc1-c1ccccn1 was read as APOBEC3G inh -7.1, APOBEC3A inh -3.8, NTR1 agonist 5.1 and AHR activator 15.2.
For Cc1cc(/C=C(\C#N)C(=O)NCc2ccco2)c(C)n1C1CCCC1 the results were APOBEC3G inh 8.1, APOBEC3A inh 30.4, NTR1 agonist 2.2 and AHR activator 8.7.
CN1CCN(c2nc3c(c(=O)[nH]c(=O)n3C)n2Cc2ccccc2)CC1 was read as APOBEC3G inh -3.9, APOBEC3A inh -8.0, NTR1 agonist -1.2 and AHR activator -2.5.
For COc1cc(NC(=O)C/C(C)=N/NC(=O)c2cccs2)c(OC)cc1Cl the results were APOBEC3G inh -2.3, APOBEC3A inh -3.1, NTR1 agonist 2.3 and AHR activator 63.9*.
Screening COc1cccc(-c2nn(-c3ccccc3)cc2CN(C)Cc2ccno2)c1 returned APOBEC3G inh -3.2, APOBEC3A inh -5.0, NTR1 agonist 0.1 and AHR activator 14.3.
`O=C(Nc1ccc(O)c(-c2nc3ccccc3s2)c1)C1=COCCO1` gave APOBEC3G inh -7.3, APOBEC3A inh -3.2, NTR1 agonist 11.3 and AHR activator 49.7*.
Screening CNC(=S)N/N=C/c1cn(CCOc2cccc(OC)c2)c2ccccc12 returned APOBEC3G inh -5.0, APOBEC3A inh -1.9, NTR1 agonist 0.7 and AHR activator 56.0*.
`CCn1c(/C=C/c2ccc(F)cc2)nc2ccccc2c1=O` gave APOBEC3G inh -5.0, APOBEC3A inh -3.0, NTR1 agonist 0.9 and AHR activator 20.7.
Screening CCN1CCc2c(C#N)c(NCc3ccccc3)nc(N(CC)CC)c2C1 returned APOBEC3G inh -1.2, APOBEC3A inh 3.4, NTR1 agonist -0.2 and AHR activator 12.3.
Screening COc1ccc([N+](=O)[O-])cc1NC(=O)c1cncc(Br)c1 returned APOBEC3G inh -0.9, APOBEC3A inh 1.1, NTR1 agonist -0.1 and AHR activator 70.0*.
`CC(NC(=O)CCc1nnc(-c2ccc(-c3ccccc3)cc2)o1)c1nc2ccccc2[nH]1` (stereo not drawn) gave APOBEC3G inh -6.9, APOBEC3A inh 0.5, NTR1 agonist 0.4 and AHR activator -4.7.
CN1CCc2c(sc(/N=C/c3c[nH]c4ccccc34)c2C(N)=O)C1 was read as APOBEC3G inh -4.5, APOBEC3A inh -1.4, NTR1 agonist -0.3 and AHR activator 75.9*.
For CCOc1ccccc1Nc1nc(-c2sc(NC(=O)c3ccco3)nc2C)cs1 the results were APOBEC3G inh -12.7, APOBEC3A inh -9.4, NTR1 agonist -0.5 and AHR activator 66.3*.
For O=C(NC(=S)NCCc1ccccn1)c1ccco1 the results were APOBEC3G inh -6.1, APOBEC3A inh -2.4, NTR1 agonist -1.0 and AHR activator 2.9.
Cc1ccc2sc(NC(=O)CN3C(=O)c4ccccc4C3=O)nc2c1C was read as APOBEC3G inh -8.5, APOBEC3A inh -3.4, NTR1 agonist -1.7 and AHR activator 0.6.
C(=N\Nc1nc(-c2ccccc2)cs1)/c1ccco1 was read as APOBEC3G inh -8.4, APOBEC3A inh -4.4, NTR1 agonist 2.6 and AHR activator 110.0*.
N=C(N)c1ccc(Cl)cc1 was read as APOBEC3G inh -4.2, APOBEC3A inh 1.0, NTR1 agonist 0.3 and AHR activator 51.6*.
`CN(C)c1ccc(NC(=O)c2ccc(Cn3cc([N+](=O)[O-])cn3)cc2)cc1` gave APOBEC3G inh -2.2, APOBEC3A inh 2.1, NTR1 agonist 1.6 and AHR activator 70.8*.
For O=C(/C=C/c1ccccc1)NC(=S)NNC(=O)Cc1cccs1 the results were APOBEC3G inh 8.0, APOBEC3A inh 7.1, NTR1 agonist -0.5 and AHR activator 48.5*.
`Cc1ccc(C(C(=O)Nc2ccc3c(c2)OCO3)N(C)C(=O)/C=C\c2ccc3c(c2)OCO3)cc1` (stereo not drawn) gave APOBEC3G inh -9.7, APOBEC3A inh -83.1, NTR1 agonist 0.6 and AHR activator 14.4.
`O=C(O)CSc1cc(NS(=O)(=O)c2ccc(Br)cc2)c2ccccc2c1O` gave AHR activator 48.8*.
`COC(=O)c1c(C)nc2ccccc2c1C(=O)O` gave APOBEC3G inh 9.0, APOBEC3A inh 2.1, NTR1 agonist -0.9 and AHR activator 3.1.
`Nn1c(SCC(=O)Nc2ccc(F)cc2)nnc1-c1ccccn1` gave APOBEC3G inh -2.8, APOBEC3A inh 0.1, NTR1 agonist 0.8 and AHR activator 48.1*.
CCn1c(/C=C/c2ccccc2)nc2ccccc2c1=O was read as APOBEC3G inh -6.5, APOBEC3A inh -4.0, NTR1 agonist -0.4 and AHR activator 79.1*.
For Clc1nc(CN2CCCCC2)nc2sc3c(c12)CCC3 the results were APOBEC3G inh -5.0, APOBEC3A inh 0.0, NTR1 agonist 6.2 and AHR activator -2.0.
For O=C(O)c1cnc(-c2ccccc2)nc1-c1ccccc1 the results were APOBEC3G inh 2.4, APOBEC3A inh 0.5, NTR1 agonist -0.7 and AHR activator 14.8.
Cc1ccc2nc(NC(=O)C3CCCN3C(=O)OC(C)(C)C)sc2c1 (stereo not drawn) was read as APOBEC3G inh -7.2, APOBEC3A inh -5.0, NTR1 agonist 0.6 and AHR activator 7.2.
Screening Cc1ccc(N=Nc2ccc(O)c3ncccc23)cc1C returned APOBEC3G inh -1.6, APOBEC3A inh 0.5, NTR1 agonist -0.9 and AHR activator 46.1.
`COc1ccc(-c2nc(N)nc(C)c2-c2ccc(Cl)cc2)c(O)c1` gave APOBEC3G inh -7.6, APOBEC3A inh 7.1, NTR1 agonist 11.8 and AHR activator 22.8.
`C[C@H]1CC[C@H]2C(=O)N3[C@H](c4ccccc4Br)[C@@H](C)CC[C@H]3C(=O)N2[C@@H]1c1ccccc1Br` gave APOBEC3G inh -4.4, APOBEC3A inh -2.2, NTR1 agonist 8.7 and AHR activator -0.1.
`CCc1ccccc1Nc1nc2ccccc2[nH]1` gave APOBEC3G inh -8.8, APOBEC3A inh -3.1, NTR1 agonist -0.6 and AHR activator 2.8.
Cc1ccc(C(=O)c2oc3ccccc3c2NC(=O)c2cc(-c3ccccc3O)n[nH]2)cc1 was read as APOBEC3G inh -4.1, APOBEC3A inh -2.6, NTR1 agonist 13.3 and AHR activator 50.5*.
